# Only some compounds are listed: those with a hit (about 0.59% of all), similar ones and a draw of the others.
# DUSP3 inh = VHR1 phosphatase inhibitors, primary screen, biochemical, absorbance, uHTS | inhibition, % at 13.3 µM | actives 0.52% (n = 290,000) | recombinant VHR phosphatase, pNPP absorbance; in the data active = inhibition above about 50%
# Target sequence (P51452 whole entry, looked up): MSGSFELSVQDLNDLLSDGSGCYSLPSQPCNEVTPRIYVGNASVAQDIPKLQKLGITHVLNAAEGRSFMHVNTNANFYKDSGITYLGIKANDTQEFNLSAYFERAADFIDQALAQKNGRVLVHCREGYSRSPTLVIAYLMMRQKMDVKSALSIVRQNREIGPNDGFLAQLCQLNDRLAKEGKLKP
# Mtb hypoxia rep = PubChem AID 1159583; M. tuberculosis hypoxia-regulated fluorescent reporter, fluorescence; fluorescence inhibition, % (test concentration not listed); actives 0.1% (n = 300,000); in the data active = fluorescence inhibition mostly above about 23%, no sharp cut-off; inactive = mostly below about 17%
# Rv3671c inh = Rv3671c serine protease inhibitors, primary screen, biochemical, fluorescence polarization, M. tuberculosis H37Rv; P9WHR9; inhibition, % at 5.96 µM; actives 0.048% (n = 320,000); in the data active = inhibition above about 38%;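 note: extracellular domain of Rv3671c used as enzyme; 0% = enzyme with DMSO and 100% = no enzyme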
# Mtb UGM inh = M. tuberculosis UGM enzyme inhibitors, primary screen, biochemical, fluorescence polarization, single point | purified UGM, fluorescence polarization probe displacement | inhibition, % at 10 µM | actives 0.06% (n = 320,000) | AID 504406, 2011; in the data active = inhibition above about 10%, passing the limit was not always enough; inconclusive = no clear call, values can overlap the other calls
# Mtb betalactam = beta-lactam sensitization of Mtb H37Rv, H37Rv; inhibition, % at 25 µM; actives 0.27% (n = 330,000); M. tuberculosis H37Rv growth with meropenem, percent inhibition; AID 434955, 2010; call rule not given here;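 note: growth measured after seven days incubation then overnight dye step; 0% = bacteria only wells and 100% = bacteria with antibiotic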
# Numbers without * were called inactive; ? = inconclusive; nt = not tested or not shown.
SMILES,DUSP3 inh,Mtb hypoxia rep,Rv3671c inh,Mtb UGM inh,Mtb betalactam
Cn1c(SCc2ccccc2F)nnc1-c1ccccn1,-3,8,-16,-2,3
CCOc1ccc(Br)cc1S(=O)(=O)NCc1ccncc1,18,-6,0,1,0
O=C(CSCc1ccc(Cl)cc1)Nc1ccccc1O,13,65*,4,-3,67
O=c1oc2cc(O)c(Cl)cc2c2ccccc12,-8,6,4,1,65
CN(C)CCCNS(=O)(=O)c1ccc(-n2nnc3ccccc32)c([N+](=O)[O-])c1,58*,-5,-8,1,7
CC1CC(C)CN(C(=O)c2ccc3c(c2)OCCO3)C1 (stereo unspecified),nt,15,1,1,-1
Cc1ccc(OCC(=O)N/N=C\c2c(C)[nH]n(-c3ccccc3)c2=O)c([N+](=O)[O-])c1,56*,nt,16,1,55
N#CC1=C(N)Oc2cc(N)ccc2C1c1ccc(Cl)cc1 (stereo unspecified),-9,0,1,0,-3
COc1ccc([N+](=O)[O-])cc1NC(=O)Cn1ccsc1=N,51*,6,-2,1,5
COc1ccc(CCNC(=O)c2ccc(Cl)cc2)cc1,19,37*,-1,1,8
CC(=O)c1ccc(Oc2ncnc(N)c2[N+](=O)[O-])cc1,-16,16,-1,-2,11
O=C(O)/C=C\C(=O)Nc1ccc(N2CCN(c3ccc(Cl)cc3)CC2)cc1,11,nt,1,0,16
Cc1ccc(SCC(=O)Nc2nnc(C(C)(C)C)s2)cc1,54*,7,-3,1,-2
CC(C)(C)NS(=O)(=O)c1ccc(CCC(=O)Nc2ccc3c(c2)OCCO3)cc1,51*,7,-12,-1,1
O=C(NC(NCC1CCCO1)C(Cl)(Cl)Cl)c1cccc2ccccc12 (stereo unspecified),9,4,-1,3,15
Cc1ccccc1N(CC(=O)NCc1ccccc1)C(=O)CCC(=O)Nc1nccs1,51*,14,2,6,-1
CCCCn1c(N)c(N(CCOC)C(=O)c2oc3ccc(Br)cc3c2C)c(=O)[nH]c1=O,nt,26*,nt,nt,nt
O=C(Cn1nc(-c2ccccc2)ccc1=O)NCC1COCCO1 (stereo unspecified),27,5,2,0,0
Cc1c(N=C2N=C(NC(=O)c3ccc(F)cc3)c3ccccc32)c(=O)n(-c2ccccc2)n1C,5,2,-1,18*,-2
CCN1CCCC1CNC(=O)c1cn(C)c2ccc(S(=O)(=O)N3CCCCCC3)cc2c1=O (stereo unspecified),51*,-1,nt,nt,nt
Cn1c(=O)c(C(=O)NC2CCCCCCC2)c(O)c2ccccc21,19,4,-1,0,4
O=C(COC(=O)C12CC3CC(CC(C3)C1)C2)Nc1nccs1,52*,-8,0,0,-5
CCOC(=O)CCNC(=O)N1CCCC(C(=O)c2cccc(OC(C)C)c2)C1 (stereo unspecified),12,9,-2,-2,-1
COc1ccc(CCN2CC(C(=O)N(C)CCOc3ccccc3)CCC2=O)cc1 (stereo unspecified),2,6,6,2,3
CC1=C([N+](=O)[O-])C(c2ccc(Cl)cc2)NC(=O)N1 (stereo unspecified),59*,3,-4,-3,-2
SMILES,DUSP3 inh,Mtb hypoxia rep,Rv3671c inh,Mtb UGM inh,Mtb betalactam
Cc1ccc(NC(=S)N2CCCCCC2)c(C)c1,53*,-3,6,-1,2
O=C(Oc1c(CN2CCOCC2)cc(Cl)c2cccnc12)c1cccs1,52*,-6,4,-2,94
Cc1cc(C)c(S(=O)(=O)Nc2ccccc2)c(C)c1,nt,9,nt,nt,nt
CCOc1ccc(CCNS(=O)(=O)c2cc3c(cc2C)NC(=O)CO3)cc1OCC,21,8,-1,1,-3
COc1ccc(-c2cc(-c3ccccc3)nc(Cl)n2)cc1OC,51*,3,-17,-2,92
CC(C)CCOC(=O)C[N+](C)(C)CCOC1CC2CCC1(C)C2(C)C (stereo unspecified),30,41*,2,0,93
O=C(N/N=C/c1cccc(O)c1)c1cc(-c2ccc3c(c2)OCO3)n[nH]1,30,nt,-73,1,0
CN(C)c1ccc(N=Cc2nc(-c3ccccc3)oc2O)cc1,2,nt,4,15*,33
O=C(O)CCC(=O)N1N=C(c2ccccc2)CC1c1ccc(Br)cc1 (stereo unspecified),73,-4,-3,2,0
O=c1c2ccccc2nc(-c2ccccc2)n1-c1ccccc1,17,4,6,3,0
COc1ccc(N2CCN(C(=O)CN3C(=O)NC(C)(c4ccc5ccccc5c4)C3=O)CC2)cc1 (stereo unspecified),nt,1,-4,4,56
CCN1CCN(C(=S)c2ccc(Cl)cc2)CC1,50*,6,-1,-3,-5
CCc1ccc2[nH]c(=O)c(CN(CCCN3CCOCC3)C(=O)Nc3ccccc3)cc2c1,4,6,-3,5,-8
CSc1ncc(Cl)c(C(=O)NCc2ccc3c(c2)OCO3)n1,22,nt,-5,-4,4
O=c1oc(-c2cccnc2)nc2ccccc12,25,nt,2,2,-4
COC(C(=O)N/N=C(\C)c1ccc(O)cc1)c1ccccc1 (stereo unspecified),5,nt,-8,1,-1
COc1ccc(-n2ccc(=O)c(C(=O)Nc3ccc(S(=O)(=O)Nc4nccs4)cc3)n2)cc1,58*,10,-15,0,0
O=C(NN=C1CCCC1)c1cccc(Br)c1,54*,-4,-4,3,-13
CCCc1cc(=O)oc2cc(OCC(=O)Nc3ccc(S(N)(=O)=O)cc3)ccc12,57*,-10,-25,-2,6
CN1CCS/C1=C\C=C1/SC(=S)N(CC(=O)O)C1=O,40,47*,nt,nt,nt
O=C(CNC(=O)OCc1ccccc1)NC1CCCCCC1,53*,-16,-6,1,1
CN(C(=O)C1CCCN(c2ncnc3c2nc2n3CCCCC2)C1)c1cccc(Cl)c1 (stereo unspecified),52*,-3,-2,0,7
COc1ccc(C2C=C(c3cccs3)Nc3nc(CCCO)nn32)cc1 (stereo unspecified),14,nt,-5,29*,-6
Cc1ccc(N(CC(=O)NC2CCCC2)C(=O)CCC(=O)Nc2ccccn2)cc1C,0,1,6,8,-1
COc1cc(OC)cc(C(=O)N[C@H](C(=O)Nc2nc(-c3cc(OC)ccc3OC)cs2)C(C)C)c1,30,-4,-21,0,1
O=C(c1oc(=O)c2ccccc2c1-c1ccccc1)N1CCOCC1,51*,nt,1,3,-5
C=CCN1C(=O)/C(=C\C=C2\N(C)c3ccccc3C2(C)C)SC1=S,-9,nt,-46,-1,9
